Results from the supplement of paper PMC6555819.

What was measured:
Assay in all cases: PBM binding z-score (relative to random genomic background probes); higher = stronger binding; sequences stand for … in GC…GCGATTGACAGCGTAGAATGAAGG
[1] = test system: RARb homodimer (NR concentration 270 nM)
Method in brief: (§1)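 Ligand-free nuclear receptor dimers were applied to custom Agilent 4×180K protein-binding microarrays whose double-stranded probes carried direct-repeat seeds, single-nucleotide variants, half-site ablations and random human genomic background sequences in 34-nt variable regions. Incubation lasted 1 h. Binding z-scores were computed against the random background probes from regression-normalized fluorescence.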

[2] = test system: RARg:RXRa (NR concentration 270 nM, RXRa partner concentration 90 nM)
Method in brief: as §1

[3] = test system: RARg homodimer (NR concentration 270 nM)
Method in brief: as §1

[4] = test system: RXRa DBDmut IVT, anti-RXR (DBD mutation: RXRa K156A/R161A, NR concentration 90 nM)
Method in brief: as §1

[5] = test system: RXRa homodimer (NR concentration 180 nM)
Method in brief: as §1

[6] = test system: THRa:RXRa (NR concentration 90 nM, RXRa partner concentration 90 nM)
Method in brief: as §1

[7] = test system: THRa homodimer (NR concentration 90 nM)
Method in brief: as §1

[8] = test system: VDR homodimer (NR concentration 270 nM)
Method in brief: as §1

Sequence | PBM binding z-score [1] | PBM binding z-score [2] | PBM binding z-score [3] | PBM binding z-score [4] | PBM binding z-score [5] | PBM binding z-score [6] | PBM binding z-score [7] | PBM binding z-score [8]
AGAACGAGGGCAATGAGTTTATAGCACGGGTGGC | 1.18 | 1.27 | 1.88 | 2.91 | 0.965 | 0.983 | -0.489 | 5.83
ATATGTCGGTTACATCCGGGTCATTCAGGCTATG | 2.58 | 2.37 | 1.71 | 0.511 | 2.45 | 3.31 | 2.52 | 3.41
TCTAGTTGGTCAAAGGTTACACACTCGAAATGCG | 2.96 | 4.04 | 2.46 | 1.54 | 4.59 | 2.37 | 1.01 | 1.23
TCTATTAGTTGATTAGGGCAACCGGAACAGCGGA | 0.786 | 0.516 | 0.529 | 1.16 | 0.673 | 0.816 | 0.261 | 0.547
ATCTGTAGGTAAAGATAGTTCAGTGAATGCAAAT | 0.933 | 0.435 | 0.657 | -0.108 | 0.326 | 0.527 | -0.0674 | 0.568
CGTCCAAGGCCAAGGTCAGTGAAAGAGACTCGAA | 3.42 | 2.86 | 3.7 | 1.31 | 1.83 | 2.87 | 1.51 | 0.947
CCTGCTAGGTCATGGTCAGCTTATCTACAGTATG | 3.15 | 3.67 | 4.7 | 1.86 | 3.01 | 2.97 | 1.52 | 0.201
ACTAGCAGGCCAAGGGTCGCTCAAGATTAGTCCG | 0.923 | 1.12 | 0.872 | -0.27 | 1.13 | 0.795 | -0.633 | -0.246
TGAATGAGGTTATAAGTTCAGGGAACGTTGCAAA | 2.54 | 4.88 | 2.27 | 1.49 | 3.46 | 2.58 | 0.487 | 2.85
ATCTCTAGGTAACAAGTACAGTGAAAGAGAGGAC | 0.631 | 0.905 | 0.824 | -0.118 | 0.349 | 1.12 | 0.739 | 0.41
TCGAGTAGGTTACCAATGGAGCATTCAGCTTTCT | -0.304 | 0.18 | 0.258 | 0.293 | 0.319 | -0.213 | -0.898 | -0.759
CGTCCAAGGTCGATGCTAGGTCAGTGAAAGCATT | 3.05 | 4.58 | 2.78 | 1.32 | 1.41 | 3.28 | 1.45 | 1.09
ACTATTAGTTGACATAGGGCAACCGATACGACGC | 1.24 | 0.928 | 1.29 | 0.826 | 0.903 | 1.25 | 0.125 | 0.399
TATTGTAGATCAATAGAGGTTAAGAAAGTGCGCT | 1.44 | 1.05 | 0.855 | -0.302 | 1.36 | 2.32 | -0.234 | 0.323
CAAACTATGTCACAGAGGTCAAAGTCCGTGCGTA | 4.82 | 5.68 | 5.01 | 2.12 | 6.58 | 3.83 | 1.89 | 4.59
GCTGCTAGGTCAACTGATGCTCAGCTAAAGCTCG | 3.18 | 4.37 | 5.36 | 1.64 | 2.89 | 2.89 | 0.915 | -0.0358
CGAACGAGGGAATGAGTTGATAGCAAATGCCGAT | -0.933 | -0.383 | 0.11 | -0.064 | -0.465 | -0.489 | -0.692 | 0.188
CCTGCTGGGCCAAAGGTCATTGATTCCAATGCTC | 4.53 | 5.82 | 4.91 | 1.48 | 6.37 | 3.2 | 0.638 | 2.24
ATCTCTTGGTAAAGATAGTTCAGTGAATGCAAAT | 1.23 | 0.592 | 0.734 | 0.404 | 0.246 | 0.575 | 0.156 | 0.713
ATCTGTAGGTAAAAGTTCAGTGAATCCCGAGGAT | 2.42 | 1.79 | 1.84 | 0.663 | 1.65 | 0.83 | -0.173 | 1.36
GCTAGTTAGTCAGTAAAAGGTCACACACCGGTCG | 5.02 | 4.93 | 4.43 | 0.44 | 5.22 | 3.49 | 1.36 | 1.62
ATACCAAGGTGATCGTGAGATCGTTGATACTAAC | 0.108 | 0.309 | 0.133 | 0.00637 | 0.0742 | 0.704 | 0.421 | 0.0841
TTACCAAGGTGCGCTGAGGTCGTTGATCCAACTC | 1.13 | 0.294 | -0.0595 | 1.12 | 0.936 | 3.59 | 1.87 | 3.64
TCTTGTAGATCAATGGTTAAGAAAGCCGAAGCCT | -0.529 | -0.0652 | -0.444 | 0.768 | 0.123 | -0.193 | -0.412 | -0.25
ATCTCTAGGTAACCATGTTCAGTGAATGCCGAAC | 0.332 | 0.315 | 0.421 | 0.392 | 0.272 | 0.812 | 0.66 | 0.0942
TAGCCTAGGGCATGGGCCAGTATACCACGCGAAC | 0.79 | 0.484 | 0.834 | -1.24 | 0.135 | -0.0791 | 0.0268 | -0.21
ACTATGAGTTGACTTAGGGCAACCGATACGACGC | 1.06 | 1.07 | 1.2 | 1.49 | 0.819 | 2.22 | 0.414 | 1.26
GGAACGAGGGCAAGTTGATACCAGAGTTTGATGG | 1.43 | 1.53 | 2.1 | 2.56 | 1 | 1.31 | -0.003 | 2.05
